# Reference: PubChem BioAssay (NCI)
# This is part of a sample that, as a whole, favours compounds with a hit. Of some 83,000 tested, about 20% had one in any assay.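 Note: values are percent growth. 100 is the growth of untreated cells, values between 100 and 0 indicate rising inhibition; between -100 and 0 indicates cell death.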 Active and inactive are the calls of the source. The calls were made as follows: active = growth percent below 10; inactive = the rest.
# System: SK-OV-3 ovarian
# Assay: NCI-60 one-dose screen, 48 h (100 = growth as untreated, 0 = no growth, -100 = all killed)
# Settings: 10 µM
row,SMILES,growth
1,CCCC1(CC(=O)O)OCCc2c1[nH]c1ccccc21 (centres undefined),217% (inactive)
2,CN(C)C(=S)N/N=C\C=N/NC(=S)N(C)C,49.9% (inactive)
3,C=C(NC(=O)C(=C)NC(=O)c1csc(C2=NC3c4csc(n4)C4NC(=O)c5csc(n5)C(C(C)(O)C(C)O)NC(=O)C5CSC(=N5)/C(=C/C)NC(=O)C(C(C)O)NC(=O)c5csc(n5)C3(CC2)NC(=O)C(C)NC(=O)C(=C)NC(=O)C(=C)NC(=O)C(C(C)C)NC2C=Cc3c(C(C)O)cc(nc3C2O)C(=O)OC4C)n1)C(N)=O (centres undefined),61.9% (inactive)
4,COc1ccc2nc3ccccc3c(NCCNCC(C)O)c2c1 (centres undefined),-3.44% (active)
5,CN(C)CCN1C(=O)c2cccc3cc(N)cc(c23)C1=O,36.9% (inactive)
6,COc1ccc(N2C(=O)C3c4[nH]c5ccc(OCc6ccccc6)cc5c4C4CCC(C(C)C)CC4C3C2=O)cc1 (centres undefined),116% (inactive)
7,CC(C)C[C@H](NC(=O)[C@H](Cc1cccc2ccccc12)NS(=O)(=O)c1cccc2cccnc12)B(O)O,0.299% (active)
8,O=C(CC(C(=O)c1ccccc1)N1CCOCC1)c1ccccc1 (centres undefined),98.3% (inactive)
9,NC(=O)SCC(=O)Nc1ccc(S(N)(=O)=O)cc1,108% (inactive)
10,CCCCN(CCCC)CCCCCCCCC(O)c1cc2ccccc2c2ccccc12 (centres undefined),80.7% (inactive)
11,O=C(CCCCCCC(=O)Nc1cccnc1)NO,78.9% (inactive)
12,COc1ccc2nc3cc(Cl)ccc3c(NCCNCC(C)O)c2c1 (centres undefined),37.5% (inactive)
13,Clc1cccc(-c2nc(-c3cccs3)no2)c1,106% (inactive)
14,CCCCCCCCCCCCCCCCCCOCC(COCCOCC[N+]1(CCCCCC(=O)[O-])CCCC1)Oc1ncccn1 (centres undefined),83.5% (inactive)
15,CC/C(=N\N=C(/CC)c1ccc(Br)cc1)c1ccc(Br)cc1,100% (inactive)
16,O=C1OCC2=C1C(c1ccc(Cl)c(Cl)c1)c1cc3c(cc1N2CCO)OCCO3 (centres undefined),29.5% (inactive)
17,COc1cc2nc(Nc3cccc(NC(C)=O)c3)nc(N)c2cc1OC,118% (inactive)
18,Cc1nc2ccc(CN(C)c3ccc(C(=O)N[C@@H](CCC(=O)O)C(=O)O)s3)cc2c(=O)[nH]1,55.3% (inactive)
19,CCCCCCCCN(CCCCCCCC)CCCCCCCCCN1CCCc2cc(OC)ccc21,93.6% (inactive)
20,Nc1ncnc2[nH]c(=O)[nH]c12,110% (inactive)
21,COc1ccc2c(c1)sc1nc(-c3ccccc3)c(-c3cccnc3)n12,108% (inactive)
22,C=C(Cl)[C@@](Cl)(CBr)CC[C@@H](Br)C(C)(C)Cl,93.5% (inactive)
23,C[N+](C)(C)c1ncnc2nc[nH]c12,97.3% (inactive)
24,COC(=O)[C@@H]1[C@H](O)[C@H](C)[C@H](O)[C@@](C)(O)/C=C\C=C(C)C(=O)Nc2c(C)c(OC(C)=O)c3c(c2O)C(=O)C(C)=C2OCOC(=C23)C(C)=C[C@@](C)(O)[C@H](O)[C@@H](C)[C@H]1OC(C)=O,117% (inactive)
